# From PubChem BioAssay AID651768 (National Center for Advancing Translational Sciences (NCATS), 2012)
# Screen size: about 360,000 compounds; about 1,700 (0.47%) were called active. Inconclusive results (about 2%) are left out. The sample holds actives, similar compounds and a random draw of the others, so the mix is not that of the screen. Unmarked numbers belong to inactive results. Calls follow the shape of the dose curve; as a rule, active = well fitted inhibition curve with a large enough effect; inconclusive = small, poorly fitted or top-dose-only effect; inactive = no such curve, though single readings can be large or run the other way.
# Target: Bifunctional 3'-5' exonuclease/ATP-dependent helicase WRN (Homo sapiens) (UniProt Q14191)
# Test: qHTS for Inhibitors of WRN Helicase; also: nearly all actives have a fitted effect of over 55% in size
# Conditions: WRN helicase unwinding, fluorescent forked duplex, kinetic; series mostly up to 114 µM; activity change, negative = inhibition: at the top concentration
# From the text: Inhibition of DNA repair is proposed as a strategy for combating cancer. Synthetic lethality is an approach that exploits preexisting DNA repair deficiencies in certain tumors to develop inhibitors of DNA repair pathways that compensate for the tumor-associated DNA repair deficiency. Because helicases play critical roles in the DNA damage response and in DNA repair, particularly in actively dividing and replicating cells, characterization of synthetic lethal relationships of DNA helicases may be of value in developing improved anticancer treatment strategies; moreover, small molecules that specifically target a given DNA helicase may be useful for understanding its role in cellular nucleic acid metabolism. The goal of this project is to identify small molecule, non-covalent chemical inhibitors of the Werner syndrome (WS) helicase (WRN), which plays an important role in cell proliferation, the replication stress response, and DNA repair. […] The WRN gene product that is defective in the chromosomal instability disorder has DNA helicase and exonuclease activities and interacts with a number of nuclear proteins to maintain genomic stability. We will employ an optimized high-throughput screening assay that utilizes a fluorescence intensity modulation scheme with a fluorophore and quencher positioned near one another within a duplex deoxyoligonucleotide that contains a single forked structure. After a high-throughput screen of the ~350,000-member Molecular Libraries Small Molecule Repository (MLSMR) collection, followed by data analysis and hit selection, a panel of confirmatory, as well as secondary and ternary, assays will be employed to identify high-confidence WRN inhibitors. Structure-activity relationships will be investigated for the top candidate inhibitor series through medchem expansion. These are the results of the primary screening campaign against the MLSMR. NIH Chemical Genomics Center [NCGC] NIH Molecular Libraries Probe Centers Network [MLPCN] MLPCN Grant: MH096530 Assay Submitter (PI): Robert Brosh, National Institute of Aging
# Three muL of reagents (buffer in columns 3 and 4 as negative controls; WRN at 20 nM final concentration in columns 1 and 2 as positive controls; columns 5-48 as test reactions) will be dispensed into a 1536-well Greiner black plate via solenoid-valve based nanoliter dispensers. Compounds (23 nL each in columns 5-48) and control (23 nL each in column 2 as dose-response) will be transferred via a Kalypsys pintool equipped with a 1536-pin array. Plates will be incubated for 15 min at room temperature, and then 1 µL of substrate (100 nM forked duplex oligonucleotide and 2 mM ATP final concentrations) will be added to start reaction, and plate will be transferred into a ViewLux high-throughput CCD imager where reaction progress is measured in kinetic mode using standard red-fluorescence optics (excitation filter 525 nm, emission filter 598 nm).
# % is scaled to controls: 0 for no effect and ±100 for the full control effect; potency is read from the fitted curve at half-maximal effect.
# Sequence of Bifunctional 3'-5' exonuclease/ATP-dependent helicase WRN (Homo sapiens) (Q14191 whole entry, looked up): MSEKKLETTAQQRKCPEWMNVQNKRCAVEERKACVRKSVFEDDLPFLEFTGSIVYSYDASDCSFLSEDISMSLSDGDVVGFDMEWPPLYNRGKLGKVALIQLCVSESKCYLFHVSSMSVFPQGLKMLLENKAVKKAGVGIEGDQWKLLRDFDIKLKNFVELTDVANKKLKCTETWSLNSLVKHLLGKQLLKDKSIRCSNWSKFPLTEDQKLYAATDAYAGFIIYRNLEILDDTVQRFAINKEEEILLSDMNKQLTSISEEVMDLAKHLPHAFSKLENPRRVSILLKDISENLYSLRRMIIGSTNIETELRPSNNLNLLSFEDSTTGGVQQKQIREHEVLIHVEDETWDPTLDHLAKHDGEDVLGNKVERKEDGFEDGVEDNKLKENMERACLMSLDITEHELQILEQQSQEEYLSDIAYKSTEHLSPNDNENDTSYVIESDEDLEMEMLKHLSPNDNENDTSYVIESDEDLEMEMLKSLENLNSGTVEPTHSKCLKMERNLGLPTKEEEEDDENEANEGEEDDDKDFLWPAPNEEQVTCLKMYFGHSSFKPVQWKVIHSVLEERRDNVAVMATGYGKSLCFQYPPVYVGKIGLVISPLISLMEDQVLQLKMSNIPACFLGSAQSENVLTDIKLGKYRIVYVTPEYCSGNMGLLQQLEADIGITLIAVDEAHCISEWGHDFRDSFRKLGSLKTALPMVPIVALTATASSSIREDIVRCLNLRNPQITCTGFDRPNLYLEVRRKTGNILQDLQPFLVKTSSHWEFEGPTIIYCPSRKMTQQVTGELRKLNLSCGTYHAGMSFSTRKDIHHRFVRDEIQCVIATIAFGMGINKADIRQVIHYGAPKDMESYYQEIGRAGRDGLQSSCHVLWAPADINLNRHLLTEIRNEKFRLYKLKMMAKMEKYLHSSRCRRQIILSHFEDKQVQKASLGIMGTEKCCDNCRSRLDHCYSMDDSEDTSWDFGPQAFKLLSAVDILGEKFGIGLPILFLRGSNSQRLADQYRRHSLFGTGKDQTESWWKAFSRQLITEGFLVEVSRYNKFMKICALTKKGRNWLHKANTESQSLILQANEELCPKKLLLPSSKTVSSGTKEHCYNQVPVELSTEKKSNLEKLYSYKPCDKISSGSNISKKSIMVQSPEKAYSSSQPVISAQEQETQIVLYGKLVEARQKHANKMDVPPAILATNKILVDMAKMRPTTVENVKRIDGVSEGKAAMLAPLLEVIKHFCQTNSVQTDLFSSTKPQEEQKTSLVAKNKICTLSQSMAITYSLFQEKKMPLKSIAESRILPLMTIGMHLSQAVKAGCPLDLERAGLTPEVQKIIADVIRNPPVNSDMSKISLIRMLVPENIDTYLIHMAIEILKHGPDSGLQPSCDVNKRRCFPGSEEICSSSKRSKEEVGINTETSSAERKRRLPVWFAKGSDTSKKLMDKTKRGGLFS
Compound,"activity change, negative = inhibition",Potency
Cc1ccccc1N/C(SCc1ccc(Cl)cc1)=C(/C#N)C(N)=O,-14.6%,–
CC(=O)Nc1cccc(-c2cc3nc(NCc4cccnc4)n(C)c(=O)c3s2)c1,2.19%,–
NCCN1CCN2C(=O)CN(C(=O)c3ccccc3)CC12 (centres undefined),-9.08%,–
COc1cc(OC)c(NC(=O)C2CCCN2C(=O)OCc2ccccc2)cc1Cl (centres undefined),-0.432% [at 57.1 µM],–
C#CCOCCOCCOCCNc1nc(N2CCN(C(=O)CCCCCCCCCCNC(=O)Cn3cc(CCCCCN)nn3)CC2)nc(N2CCN(C(=O)CCCCCCCCCCNC(=O)[C@H](CO)n3cc(CCCSC)nn3)CC2)n1,–,31.6 µM (active)
Cc1c(C(=O)NCCN(C)C)oc2ccc(S(=O)(=O)N3CCCC3)cc12,0.474%,–
CCCCCc1c(-c2ccc(OC)c(OC)c2)ncn1CCc1ccccc1OC,-2.28%,–
CC(=O)Nc1ccc(Nc2c([N+](=O)[O-])cc(S(C)(=O)=O)cc2[N+](=O)[O-])cc1,-3.38%,–
Cc1ccc(C2(c3ccc(C)cc3)NC(=O)N(Cc3c(C)noc3C)C2=O)cc1,-0.858%,–
Cc1cccc(C)c1-n1nnnc1C1(C)CCC(=O)N1CCOc1ccccc1 (centres undefined),-5.38%,–
c1ccc(-n2cccc2)c(N2CCCCC2)c1,5.84%,–
O=C(c1cc(C2CCCCN2S(=O)(=O)c2ccccc2)on1)N1CCOCC1 (centres undefined),-1.79%,–
Cc1cccc(C)c1NC(=O)C(c1cccc2ccccc12)n1c(=O)c(-c2ccco2)nc2ccccc21 (centres undefined),-2.69%,–
COc1ccc2ccn(C)c2c1,-28.2%,–
O=C(NCc1ccncc1)C(=O)NCC1OCCN1S(=O)(=O)c1ccc(Br)cc1 (centres undefined),-13.3%,–
Nc1nc2ncccn2c1-c1ccccc1,-10.4%,–
C#CCN1C(=O)C(O)(CC(=O)c2cc(OC)ccc2OC)c2ccccc21 (centres undefined),-7.71%,–
O=S(=O)(NC1CC1)c1ccc(F)c(F)c1,6.22%,–
CC(=O)CSc1nc(CCc2ccccc2)c(C#N)c(=O)[nH]1,-3.59% [at 57.1 µM],–
COC(=O)c1ccc(NCc2cc(O)ccc2O)cc1,–,79.4 µM (active)
COc1cccc(/C=N/Nc2ccc(S(=O)(=O)Nc3ccccc3C(=O)O)cc2[N+](=O)[O-])c1O,–,39.8 µM (active)
S=c1[nH]nc(-c2ccco2)n1/N=C/c1ccc(Br)s1,-15.2%,–
CC(=O)NC(c1ccccc1)c1nc(-c2cccc(C(C)C)c2)cs1 (centres undefined),-6.85%,–
Cc1ccc2nc(-c3ccncc3)cc(C(=O)Nc3ccc(OC(F)F)cc3)c2c1,–,44.7 µM (active)
O=c1nc2s/c(=C\c3ccco3)c(=O)n2nc1Cc1ccccc1,–,35.5 µM (active)

Compound,"activity change, negative = inhibition",Potency
Nc1ccc2nc3c(=O)[nH]c(=S)[nH]c3nc2c1,–,7.08 µM (active)
c1ccc(Cc2c(-c3ccco3)nc3c4ccccc4ccn23)cc1,-14.6%,–
O=S(=O)(Nc1ccc(OC(F)(F)F)cc1)c1cccc2nonc12,-10.1%,–
Cc1[nH]c2ccccc2c1C(=O)c1cc([C@H](NC(=O)OC(C)(C)C)C(C)C)sc1N,-13.8%,–
COC(=O)[C@]1(Cc2ccccc2)N[C@H](CN(C)S(=O)(=O)c2ccc(OC(F)(F)F)cc2)[C@@H]2C(=O)N(C)C(=O)[C@@H]21,-3.83%,–
COc1ccc(CS(=O)/C(Cl)=C(/Cl)C(=O)Nc2ccc(OC)nc2)cc1 (centres undefined),–,17.8 µM (active)
N#CCSc1ccccc1NC(=O)CN1C(=O)NC(CCc2ccccc2)C1=O (centres undefined),25.6%,–
Nn1c(SCC(=O)Nc2nccs2)nnc1-c1ccco1,-5.77%,–
COc1cccc(CNC(=O)[C@@H]2CCCN2C(=O)[C@@H]2CCCN2C(=O)c2ccccc2)c1,-0.0408%,–
Cc1ccc(CCNC(=O)CN2C(=O)CSc3ccc(S(=O)(=O)N4CCOCC4)cc32)cc1,3.55%,–
CCCCN(C(=O)C(CCSC)N1C(=O)c2ccccc2C1=O)c1c(N)n(CCC)c(=O)[nH]c1=O (centres undefined),5.06%,–
CC12CCC(C(=O)N(CCC#N)CCC#N)(CC1=O)C2(C)C (centres undefined),-12%,–
C/C=C\C=C\C(=O)N1CC2(CC(c3cccc(NC(=O)/C(C)=C\C)c3)=NO2)C[C@H]1C(N)=O (some centres undefined),-13.3% [at 11.6 µM],–
CC1CN(C(=O)c2ccccc2NS(=O)(=O)c2cccc([N+](=O)[O-])c2)CC(C)O1 (centres undefined),-20.5% [at 57.1 µM],–
COC(=O)C[C@H]1C=C[C@H](NC(=O)c2ccc(F)cc2)[C@@H](CO)O1,-3.28%,–
C[C@H](NC(=O)c1nc[nH]c1C(=O)N[C@@H](C)C(=O)OC(C)(C)C)C(=O)OC(C)(C)C,-3.84%,–
C=CCN(N=Nc1cccc([N+](=O)[O-])c1)c1cccc([N+](=O)[O-])c1,-5.96%,–
C=CS(=O)c1sc(Cl)c(N2CCOCC2)c1[N+](=O)[O-] (centres undefined),–,31.6 µM (active)
COc1ccc(S(=O)(=O)N2CCC(C(=O)OCC(=O)c3ccccc3)CC2)cc1[N+](=O)[O-],5.06%,–
O=C(COC(=O)CCCN1C(=O)c2cccc3cccc(c23)C1=O)NC1CCS(=O)(=O)C1 (centres undefined),7.47%,–
CSc1c(SCc2ccccc2)cnn(Cc2ccccc2)c1=O,-22.2% [at 57.1 µM],–
CC(C)C[C@H]1CN([C@@H](Cc2ccccc2)CN2CCC[C@@H]2CN2C(=O)C(=O)NC[C@@H]2Cc2ccc(O)cc2)C(=O)C(=O)N1CCc1ccccc1,-7.43%,–
COCCN1C(=O)c2oc3c(C)cc(C)cc3c(=O)c2C1c1cccc(O)c1 (centres undefined),-6.21%,–
CN(C(=O)COC(=O)c1cc(-c2ccco2)nc2ccccc12)C1CCS(=O)(=O)C1 (centres undefined),–,31.6 µM (active)
